Bioassay records as filed in PubChem BioAssay.
D1 PAM: potentiators of human D1 dopamine receptor; P21728; HEK293 TREx D1 cells, calcium flux, dopamine EC20 potentiation; potentiation, % at 10 µM; 360,000 tested, 0.036% active; AID 504651; in the data active = potentiation above about 30%; note: 0% is about no effect
Target sequence (P21728 whole entry, looked up): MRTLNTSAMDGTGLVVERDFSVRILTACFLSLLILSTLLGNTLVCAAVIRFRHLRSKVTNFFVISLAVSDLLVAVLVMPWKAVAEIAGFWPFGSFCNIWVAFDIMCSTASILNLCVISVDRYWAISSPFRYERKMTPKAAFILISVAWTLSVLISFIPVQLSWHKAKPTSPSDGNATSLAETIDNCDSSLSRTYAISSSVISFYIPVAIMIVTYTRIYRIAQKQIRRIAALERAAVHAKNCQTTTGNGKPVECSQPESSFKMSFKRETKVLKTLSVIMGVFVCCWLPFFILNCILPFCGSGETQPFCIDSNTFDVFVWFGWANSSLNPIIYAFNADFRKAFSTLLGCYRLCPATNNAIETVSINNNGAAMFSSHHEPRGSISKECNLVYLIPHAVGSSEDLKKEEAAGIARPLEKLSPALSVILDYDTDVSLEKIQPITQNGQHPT
D1 ag: human D1 receptor agonism; P21728; HEK293 T-REx D1 cells, calcium flux, agonist mode; activation, % at 2 µM; 360,000 tested, 1% active; AID 504660; note: 0% is about no effect
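Agonism was scored from calcium flux recorded over 180 s (1 read/s) after pintool compound addition, following a 10-cycle baseline. Cells were inducible force-coupled HEK293 TREx D1, plated overnight at 30 C and loaded with no-wash calcium dye.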
TRHR ag: activates the human TRH receptor. activation, % at 2 µM. P34981. TRHR cells, calcium flux fluo-8, FDSS agonist mode. 360,000 tested, 0.18% active. AID 493084; note: 0% is about no effect
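Fluo-8-loaded TRHR cells; 10 s baseline, compound added, kinetic Ca2+ fluorescence read 1/s, agonist mode.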
TRHR PAM: allosterically enhances the human TRH receptor. P34981. 360,000 tested, 0.66% active. enhancement, % at 2 µM. TRHR cells, fluo-8 calcium fluorescence, EC20 TRH enhancement; in the data active = enhancement above about 30%; note: 0% is about no effect
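TRHR-expressing cells loaded with fluo-8 calcium dye were read kinetically (ex 480/em 530) during compound addition, then stimulated with an EC20 of TRH (10 nM final). Enhancement of the Gq-mediated intracellular calcium response was scored.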
D1 antag: human D1 dopamine receptor antagonism; P21728; HEK293 TREx D1 cells, calcium flux, dopamine EC80; hits give low values; activity change, negative = inhibition, % at 10 µM; 360,000 tested, 3.2% active; AID 504652; in the data active = activity change below about -30%; note: % is set by controls: 0 for no effect and ±100 for the full control effect
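After overnight tetracycline induction at 30 C, force-coupled D1 HEK293 cells took up a no-wash calcium dye at room temperature. Compounds were added and monitored 180 s, and the response to EC80 dopamine was then recorded.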
The depositor's hits bear a star; ! = a repeat was not active. The list is not random: actives were taken first. Their share in the collection is about 4.7%. Cut-off read from the data, not from the text of the source, unless noted: active = activation above about 30%; inactive = the rest.

SMILES | D1 PAM | D1 ag | TRHR ag | TRHR PAM | D1 antag
Cc1cc2ccccc2c(=O)n1CC(=O)Nc1ccc2c(c1)OCCO2 | -2.2 | 1.1 | -0.1 | 30.6* | -2.8
Fc1ccccc1Cn1c(-c2ccccc2)nc2ccccc21 | 0.8 | 14.7 | -1.8 | 3.7 | -8.8
Cc1cccc(/N=C/c2nc(-c3ccccc3Br)oc2O)n1 | -1.2 | -3.4 | 0.3 | 1.0 | -13.7
CCCN1CCN(C(=O)c2noc3c2COc2ccc(C)cc2-3)CC1 | -2.7 | 14.5 | 0.2 | -1.4 | -27.1
CC1(C)CC(N=c2cc(-c3ccccc3)oc3ccc(Cl)cc23)CC(C)(C)N1 | -10.6 | 67.4* | -0.4 | -3.0 | -68.8*
Cn1c(CNC(=O)c2ccc(Cl)cc2)nnc1SCC(=O)NC1=NCCS1 | -1.7 | -0.2 | 0.0 | 3.3 | 7.7
CCc1nnc(SCc2nc(-c3ccccc3)oc2C)c2cc3sccc3n12 | 0.1 | 2.1 | 0.2 | 1.8 | 0.0
O=C(NCCN1CCCCC1)Nc1ccc(Br)cc1 | -1.1 | 7.3 | 0.8 | 4.2 | -59.9*
Oc1ccc(-c2csc(-c3c[nH]c4ccccc34)n2)c(O)c1 | -5.2 | 2.0 | 0.4 | 39.7* | -17.9
O=C1NC[C@@H](Cc2cccc3ccccc23)N(CCc2cc(C(F)(F)F)cc(C(F)(F)F)c2)C1=O | 4.0 | 2.0 | -0.9 | 14.8 | -2.1
O=C(c1ccc(-c2ccccc2)cc1)N1CCN(C(=O)c2ccco2)CC1 | -1.0 | 3.5 | 0.6 | -1.9 | -37.3*
COc1cccc(NC(=O)c2ccc3c(=O)n4nc(Nc5ccccc5OC)sc4nc3c2)c1 | -2.2 | 2.8 | 0.6 | 6.9 | -6.4
O=[N+]([O-])c1ccc2nc(-c3ccc(Cl)cc3)[nH]c2c1 | -3.6 | 26.6 | 1.1 | -14.8 | -49.0*
CN(C)CCCN(C(=O)c1ccc2c(c1)CCCC2)c1nc2ccc(F)cc2s1 | -4.2 | 9.6 | 0.5 | -4.3 | 6.4
Cn1nc(-c2ccc3c(c2)OCCO3)c2ccccc2c1=O | -6.0 | 20.2 | -0.4 | -4.3 | -33.9*
CCOC(=O)c1ccc(N2C(=O)c3n[nH]c(-c4ccco4)c3C2c2ccc(OC)cc2OC)cc1 (configuration not stated) | 2.7 | 3.1 | 1.1 | 9.5 | 4.5
Nc1ncc(Br)cc1S(=O)(=O)Nc1cc(C(F)(F)F)cc(C(F)(F)F)c1 | -6.1 | 19.2 | 3.6 | -6.6 | -34.0*
COc1nnc(-c2ccc(C)c(S(=O)(=O)NC(C)C)c2)c2ccccc12 | 6.0 | 5.3 | -0.9 | -0.5 | 3.6
CCC(=O)c1ccc(OCC(=O)OCC(=O)NC2CCCCCCC2)cc1 | -4.0 | 11.5 | -0.5 | -1.4 | -39.0*
COc1cccc2cc(C(=O)NCCc3c(C)[nH]c4ccc(F)cc34)c(=O)oc12 | -4.0 | 0.0 | -0.6 | 38.7* | -4.0
O=C(Nc1nnc(-c2ccccc2)o1)c1nc2ccccc2s1 | -12.8 | 164.3* | 31.2* | -7.9 | -24.7
O=C(NCCCn1ccnc1)c1cc(-c2ccc(Cl)cc2)nc2ccccc12 | -5.5 | -1.3 | 0.3 | 0.2 | -39.4*
Nc1ccn(CC(=O)NCc2ccccc2)c(=O)n1 | 2.4 | 0.6 | 0.5 | 2.9 | 4.3
O=C(N=C1SCC(=O)N1c1ccccc1Cl)c1ccco1 | -12.9 | 7.1 | -0.3 | 11.7 | -32.5*
Cc1nn(C)c(C)c1NC(=O)/C(C#N)=C\N(C)C | -1.6 | 2.0 | 0.1 | -7.4 | -54.4*
SMILES | D1 PAM | D1 ag | TRHR ag | TRHR PAM | D1 antag
Fc1ccc(F)c(CNc2ncnc3cc(Cl)ccc23)c1 | -8.5 | 10.9 | 3.0 | -5.1 | -30.5*
COc1ccc(OC)c(/C=C2\NC(=O)NC2=O)c1 | 12.8 | 4.0 | -0.8 | -2.4 | 2.3
Cc1ccc(-n2ncc3c(NCCO)ncnc32)cc1Cl | -2.9 | 4.8 | -0.2 | -9.0 | -39.3*
Cc1ccc(NC(=O)N(Cc2ccco2)Cc2cc3cc(C)cc(C)c3nc2Cl)cc1 | -5.3 | 5.3 | -0.6 | 16.0 | -3.7
COc1ccccc1NC(=O)NC1CCCc2ccccc21 (configuration not stated) | -4.3 | 2.0 | -0.1 | -0.4 | -5.1
Cc1ccn2c(-c3csc(NCc4ccco4)n3)c(C)nc2c1 | -10.8 | 7.5 | -0.2 | -2.1 | -41.7*
COc1ccccc1-n1c(SCC(N)=O)nnc1-c1ccc(S(=O)(=O)N2CCCCC2)cc1 | 2.9 | 2.2 | 0.0 | -1.9 | 1.8
CCN(CC)c1ccc2c(-c3ccc(S(=O)(=O)O)cc3S(=O)(=O)[O-])c3ccc(=[N+](CC)CC)cc-3oc2c1 | -3.4 | 172.3* | -0.4 | 8.3 | -18.4
O=C(CCc1ccccc1)NC(NC(=S)Nc1ccc(Cl)cc1)C(Cl)(Cl)Cl (configuration not stated) | -5.9 | 8.8 | 0.1 | 0.3 | -35.6*
O=C1CC(c2ccc(S(=O)(=O)NC3CC3)cc2)CN1 (configuration not stated) | -1.3 | 1.4 | 0.7 | -3.9 | -13.7
Cc1ccc(-n2ncc3c(NCCc4ccccc4)ncnc32)cc1Cl | -3.0 | 7.0 | 0.1 | 6.7 | -36.1*
CC(=O)c1c(C)[nH]c(C(=O)N2c3ccccc3CC2C)c1C (configuration not stated) | -0.7 | 2.6 | 0.1 | -1.4 | -41.2*
Cc1ccc(-n2ncc(C(=O)NCCN3CCCC3)c2C2CCN(C(=O)OC(C)(C)C)CC2)cc1C | -3.4 | 9.7 | 1.4 | 9.5 | 27.1
O=C(c1ccc(Br)cc1)N1CCC(C(=O)N2CCN(Cc3ccccc3)CC2)CC1 | -4.8 | 1.7 | 0.0 | -3.8 | -6.9
COC(=O)c1ccc(CNC(=O)c2ccc(COc3ccccc3)cc2)cc1 | 1.0 | 7.4 | 0.8 | 4.6 | -9.0
CCN(CC)c1ccc(NC2=C(Cl)C(=O)c3ccccc3C2=O)cc1 | -7.3 | 1.3 | -0.1 | -17.9 | -38.7*
COCCN(C(=O)c1ccc(-c2ccc([N+](=O)[O-])cc2)o1)c1c(N)n(CC(C)C)c(=O)[nH]c1=O | 1.8 | 6.2 | -0.3 | 5.4 | -10.9
Cn1c(C(=O)NCCCN2CCN(c3ccccc3F)CC2)cc2c(=O)[nH]c3ccccc3c21 | -7.5 | 0.7 | 0.0 | -1.4 | -40.3*
COCCN1C(=O)/C(=C/c2ccc(OCc3ccc(C(=O)O)cc3)c(OC)c2)SC1=Nc1ccccc1 | -4.0 | 4.1 | -0.1 | 2.3 | -36.5*
COc1ccc(OC)c(NC(=O)Cn2ccn(-c3ccc(F)cc3)c(=O)c2=O)c1 | -2.9 | 7.6 | 0.7 | 12.2 | 8.3
COc1ccc(-c2c3c(cc(C)[n+]2[O-])oc2ccc(OC)cc23)cc1 | 2.0 | 2.3 | 0.0 | 5.2 | -30.4*
CCn1c(=O)n(CC(=O)Nc2cccc(OC)c2)c(=O)c2ccccc21 | -0.4 | 1.5 | 0.0 | 1.1 | 2.9
CCCCNC(=O)COC(=O)c1cc(Br)ccc1Cl | -11.5 | 0.8 | -1.9 | -2.1 | -30.7*
